From PubChem BioAssay (EPA / NIEHS)
Where “and” joins values, the source holds several entries; their conditions need not be identical. Equal entries are not always repeated. More than one record can exist for a structure, and the calls need not agree. Calls of active or inactive are those of the source. How the source made its calls: active means hit-call score of the fitted dose curve at least 0.9, where 1 is the maximum; inactive means score below 0.9.

read-out: Interleukin-8 (IL8), CXCL8 (gene 3576); assay: BSK_IMphg_IL8: BioMAP Diversity Plus: IMphg Assay for Interleukin-8 (IL8) Biomarker Activity (AID 2284277); details: primary human endothelial cells with macrophages
Protocol: BSK_IMphg is a cell-based, multiplexed-readout assay that uses venular endothelial cells and macrophages, a human vascular primary cell, with measurements taken at 24 hours after chemical dosing in a microplate: 96-well plate.BSK_IMphg_IL8 is an assay component measured in the BSK_IMphg assay. It measures IL-8 antibody related to regulation of gene expression using ELISA technology.Data from the assay component BSK_IMphg_IL8 was analyzed at the endpoint, BSK_IMphg_IL8, in the positive analysis fitting direction relative to DMSO as the negative control and baseline of activity. Using a type of binding reporter, gain or loss-of-signal activity can be used to understand protein changes. To generalize the intended target to other relatable targets, this assay endpoint is annotated to the 'cytokine' intended target family, where the subfamily is 'interleukins'.
The levels of cell surface (or secreted, indicated by the prefix "s") biomarker endpoints were measured by ELISA. Overt cytotoxicity to cells in confluent adherent cultures (all systems other than the BT system) was assessed by measuring total protein levels using sulforhodamine B (SRB) staining in parallel cultures at the time of biomarker measurements, indicated as SRB endpoints. For proliferation assays for adherent cell types, individual cell types are cultured at sub-confluence and relative cell numbers quantified by SRB staining at time points optimized for each system (48 h: 3C and CASM3C systems; 72 h: BT and HDF3CGF systems; 96 h: SAg system). SRB was performed by staining cells with 0.1% SRB after fixation with 10% TCA and reading wells at 560 nm.Viability and proliferation of PBMC (T cells) was quantified by Alamar Blue reduction for the SAg and BT systems. For PBMC viability (referred to as PBMC Cytotoxicity within the assay endpoint names), cells were plated (75,000/well in a 96-well plate) and then chemical samples added for 1 h before addition of activators, SEB and TSST-1 (20 ng/mL final concentration each). Cells were incubated for 90 h. Then, Alamar Blue (20 uL/well) (Invitrogen, Cat DAL1100) was added for 6 h, and the plates were read with a fluorescence microplate reader at 546/580 nm (excitation/emission). For PBMC proliferation, cells were plated and activated as above but incubated for only 16 h prior to addition of Alamar Blue. Plates were read after 6 h.

outcome, inactive:
O=C(CC(=O)C(F)(F)C(F)(F)C(F)(F)F)c1cccs1, O=S(=O)(O)C(F)(F)C(F)(F)C(F)(F)C(F)(F)C(F)(F)C(F)(F)C(F)(F)C(F)(F)C(F)(F)C(F)(F)F, OCC(F)(F)C(F)(F)C(F)(F)C(F)(F)C(F)(F)C(F)(F)C(F)(F)C(F)(F)C(F)(F)C(F)(F)C(F)(F)F, O=P(O)(O)CCC(F)(F)C(F)(F)C(F)(F)C(F)(F)C(F)(F)C(F)(F)F, O=C(O)CCC(F)(F)C(F)(F)C(F)(F)C(F)(F)C(F)(F)F, O=P(O)(O)CCC(F)(F)C(F)(F)C(F)(F)C(F)(F)C(F)(F)C(F)(F)C(F)(F)C(F)(F)F, CN(CCO)S(=O)(=O)C(F)(F)C(F)(F)C(F)(F)C(F)(F)C(F)(F)C(F)(F)C(F)(F)C(F)(F)F, C=CC(=O)OCCC(F)(F)C(F)(F)C(F)(F)C(F)(F)C(F)(F)C(F)(F)C(F)(F)C(F)(F)F, CN(Cc1cnc2nc(N)nc(N)c2n1)c1ccc(C(=O)N[C@@H](CCC(=O)O)C(=O)O)cc1

AC50, active:
O=C(CC(=O)C(F)(F)C(F)(F)C(F)(F)F)c1cccs1 22.4 µM, O=S(=O)(O)C(F)(F)C(F)(F)C(F)(F)C(F)(F)C(F)(F)C(F)(F)C(F)(F)C(F)(F)C(F)(F)C(F)(F)F 12.2 µM, OCC(F)(F)C(F)(F)C(F)(F)C(F)(F)C(F)(F)C(F)(F)C(F)(F)C(F)(F)C(F)(F)C(F)(F)C(F)(F)F 0.216 µM, O=P(O)(O)CCC(F)(F)C(F)(F)C(F)(F)C(F)(F)C(F)(F)C(F)(F)C(F)(F)C(F)(F)F 40.1 µM, O=C(O)CCC(F)(F)C(F)(F)C(F)(F)C(F)(F)C(F)(F)C(F)(F)F 14.2 µM and 23 µM and 17.1 µM, O=C(O)C(F)(F)OC(F)(F)C(F)(F)OC(F)(F)C(F)(F)OC(F)(F)C(F)(F)C(F)(F)C(F)(F)F 54.2 µM and 7.06 µM
